Measurements: the supplement of paper PMC3334620
The full ranking holds about 33,000 sequences; the median of “E-score (-0.5 to 0.5)” is about -0.0034, and the highest 2% start at about 0.25. Only a selection was taken, and the highest values are over-represented in it overall.

Target: T1, Yap3 (UniProt P38749)
T1 sequence: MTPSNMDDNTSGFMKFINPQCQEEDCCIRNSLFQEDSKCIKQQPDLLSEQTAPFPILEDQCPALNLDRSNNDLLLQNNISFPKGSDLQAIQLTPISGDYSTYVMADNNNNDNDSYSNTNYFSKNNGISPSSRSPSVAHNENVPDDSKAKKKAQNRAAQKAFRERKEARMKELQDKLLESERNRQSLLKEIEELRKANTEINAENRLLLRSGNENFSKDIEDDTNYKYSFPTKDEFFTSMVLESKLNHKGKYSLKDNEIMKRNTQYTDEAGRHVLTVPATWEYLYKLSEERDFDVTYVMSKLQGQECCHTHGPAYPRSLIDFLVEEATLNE
Experiment: PBM E-score (8-mer binding enrichment) (E-score (-0.5 to 0.5)); higher = stronger / more preferred TF binding
Conditions: protein concentration: 100 nM; construct: GST-full length
Description: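 Universal 'all 10-mer' protein binding microarrays (Agilent AMADID 015681) probed with GST-tagged S. cerevisiae TFs (full-length or DBD) made by in vitro transcription/translation (PURExpress), about 100-200 nM. Bound TF was detected with fluorescent anti-GST. Each ungapped 8-mer (which stands for itself and its reverse complement) is scored by the PBM enrichment score (E-score), a modified Wilcoxon-Mann-Whitney statistic from -0.5 to +0.5, computed with the Universal PBM Analysis Suite. Scale: above 0.35 generally sequence-specific binding.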

| Sequence | PBM E-score |
| --- | --- |
| ACTATTAA | 0.123 |
| AGTAGATA | 0.273 |
| ATACCAAC | 0.202 |
| GATAGAAA | 0.187 |
| AAGAAATT | 0.199 |
| AAAATTGC | 0.0358 |
| ATGTATTA | 0.178 |
| CCACCAAC | 0.0331 |
| CGCTACAC | -0.0665 |
| AGATAGCA | 0.0137 |
| ATATTAAA | 0.378 |
| ATTACACC | 0.215 |
| GAAGAGCA | -0.258 |
| CCGCCACC | -0.155 |
| CATGTGGC | 0.0138 |
| CGTTGTGA | -0.0712 |
| CTCATTCC | 0.139 |
| GTTCACAA | 0.043 |
| TACTGAAA | 0.273 |
| CCTAACAG | 0.0154 |
| GCAATTTA | 0.139 |
| GATACACC | 0.161 |
| AAACACTC | 0.0568 |
| GACGTAAA | 0.0343 |
| CAAAAACG | 0.136 |

| Sequence | PBM E-score |
| --- | --- |
| AGTCACGG | 0.00648 |
| GTTCACGA | 0.0641 |
| GGGAAAAC | 0.0844 |
| AAGGAGCG | 0.00726 |
| ACATTACT | 0.213 |
| AAATTATT | 0.275 |
| ACAGAAAA | 0.198 |
| ATCAGCTC | 0.00619 |
| CAACAGGG | -0.116 |
| CATTCACG | -0.0375 |
| CACGCCAA | -0.0782 |
| ATTATTAA | 0.378 |
| TAAATAGA | -0.0374 |
| AATAGTAA | 0.258 |
| GTCATTAA | 0.3 |
| AAAAATTG | 0.0568 |
| TACGAAAA | 0.144 |
| ATGACTAC | 0.0437 |
| ACTACTAT | 0.255 |
| CGCGCTTA | 0.265 |
| AATTACCA | 0.256 |
| TAGGGCAA | -0.0175 |
| CATCTACC | 0.145 |
| CCTAATAA | 0.146 |
| AAAGTATA | 0.235 |

| Sequence | PBM E-score |
| --- | --- |
| TAAATATA | 0.297 |
| GCAATGTA | 0.0481 |
| AACGGAAG | 0.2 |
| GACACTAA | 0.064 |
| ATATACAA | 0.322 |
| ATATGATG | 0.171 |
| AAGTTATG | 0.256 |
| AAGTAAAC | 0.0216 |
| AGTAACGA | -0.0656 |
| AGCAATTC | 0.134 |
| AGCTTGAC | -0.0896 |
| GATATGGA | 0.263 |
| ACGAAAAA | 0.0676 |
| AATATAAA | 0.282 |
| AGTATAAC | -0.0565 |
| CGATATTC | 0.0953 |
| AATAGATA | 0.267 |
| CGGTTGAG | -0.052 |
| CAAATTAC | 0.144 |
| ATAAGGTG | -0.00609 |
| CTCCTCCC | -0.358 |
| CTACCTTC | 0.0321 |
| ATAATTGA | 0.308 |
| CTATAAGA | 0.182 |
| CTTTAGTA | 0.0328 |

| Sequence | PBM E-score |
| --- | --- |
| GAAAATTA | 0.207 |
| GGAAAACC | -0.11 |
| ATTGTCTG | 0.11 |
| ATGGTAAT | 0.128 |
| AAAGAAAA | 0.18 |
| GGTATTTA | 0.104 |
| GCAGGTTA | -0.0925 |
| ATTCTTCA | 0.0724 |
| ACAAACAA | 0.173 |
| CTTACTCA | 0.164 |
| CATAATGA | 0.118 |
| CAACGGTA | -0.108 |
| CTAGAGAG | -0.139 |
| GGCCTTAC | -0.144 |
| AAATTCGG | 0.153 |
| ACTGAAAG | 0.114 |
| AATAAAGT | 0.262 |
| AAGGTGCG | -0.131 |
| ACTATAAA | 0.237 |
| ATTACAGA | 0.11 |
| ATTATCGA | 0.132 |
| ATTTTCCG | 0.325 |
| AACAGGCC | -0.258 |
| AGAAATTC | 0.0349 |
| GGACGTAA | -0.0155 |

| Sequence | PBM E-score |
| --- | --- |
| AGAATTTA | 0.276 |
| TATTAATA | 0.301 |
| ACACTAAA | 0.261 |
| ATGACAAA | 0.307 |
| AGACTATC | 0.0563 |
| AACGCGCG | 0.265 |
| GCTCCTTA | 0.0472 |
| TAGCAAGA | 0.0496 |
| AAACATAC | 0.0457 |
| CGGAGCAG | -0.191 |
| AGTGGTTA | 0.142 |
| AAAGAAAG | 0.231 |
| GTTTATTA | 0.268 |
| CTATGGAG | -0.0464 |
| CACCACAC | 0.096 |
| AGTAACTG | 0.0876 |
| ACGCGTTG | -0.027 |
| ACACATAA | 0.299 |
| AAACTAAA | 0.261 |
| AATGCATT | 0.258 |
| GTTACAAA | 0.225 |
| AAATATGC | 0.00442 |
| TACAGAAA | 0.262 |
| GTTACGAA | 0.181 |
| CATTATCA | 0.161 |

| Sequence | PBM E-score |
| --- | --- |
| CGGCAGGC | -0.189 |
| ACCAGTTG | 0.0294 |
| ATCAGTAG | 0.0393 |
| ATGGGTAG | -0.0623 |
| ACTTACGA | 0.315 |
| AGCTGTCG | -0.197 |
| AATATATA | 0.229 |
| CTAACACA | 0.146 |
| AACAACAA | 0.259 |
| AGTAGATC | -0.0265 |
| AGACGCCG | -0.0447 |
| CACGAAAA | 0.176 |
| GTAATAAC | 0.188 |
| GAGAGCGA | -0.166 |
| GGTTATTA | 0.158 |
| AGATTCGC | -0.0247 |
| CTTGTATA | 0.127 |
| ACGTCAGC | 0.0264 |
| AGTTGTTA | 0.114 |
| TCGGGCCA | -0.132 |
| ACCGCGAA | -0.00285 |
| TCATTAAA | 0.258 |
| TAAAACAA | 0.0703 |
| CACATTAG | -0.0914 |
| ATGTTGCA | 0.0661 |

| Sequence | PBM E-score |
| --- | --- |
| GTGATTTA | 0.261 |
| CTGCTCCA | -0.0981 |
| AGATATTA | 0.162 |
| AGAAGGTG | 0.029 |
| CCTAAATA | -0.122 |
| GGTAATCA | 0.189 |
| CAACCGCC | -0.103 |
| GGAACGAC | -0.133 |
| TGGTATAA | 0.268 |
| ATGAGAAA | 0.181 |
| GTAAAATA | 0.117 |
| ACTAAATA | 0.29 |
| GAAAACTA | 0.16 |
| ATATTTTC | 0.261 |
| GTACAGGA | 0.0424 |
| CATACACC | 0.0314 |
| ATCCAACC | 0.00913 |
| GAAAGATA | 0.217 |
| AACCACCG | -0.0601 |
| ATATAATA | 0.299 |
| CTCAGACA | 0.087 |
| AACAAGGG | -0.0929 |
| AACAGCAC | 0.0426 |
| TAGTCTCA | -0.034 |
| AATTAATC | 0.0963 |

| Sequence | PBM E-score |
| --- | --- |
| ACCCCTCT | -0.251 |
| ATGTACAA | 0.0885 |
| GCTACTAA | 0.138 |
| ACACCAGG | -0.237 |
| CAATATAA | 0.307 |
| AAGTCTCA | -0.101 |
| AACGATAG | 0.116 |
| ATTTGTAC | 0.0689 |
| AGACTTCC | -0.161 |
| AGAAATCA | 0.0967 |
| ACGAAGAA | 0.282 |
| AGATAGGC | -0.0411 |
| AATACACT | 0.259 |
| AAGTAAAT | 0.26 |
| GGAAAAAC | 0.3 |
| ATCGACTA | 0.0167 |
| AATGGCTA | 0.169 |
| CATTGTTC | 0.125 |
| ATCGATGC | 0.133 |
| CAAACTGC | 0.0735 |
| TACCCAAA | 0.0436 |
| TGTATTAA | 0.126 |
| CAGAACTG | 0.157 |
| AATGTAAA | 0.231 |
| CGTCCCTA | -0.206 |

| Sequence | PBM E-score |
| --- | --- |
| GAGCCACA | -0.104 |
| GCATACGA | -0.062 |
| GAAATGAA | 0.289 |
| CTCTATTA | 0.0839 |
| ACAAAACA | 0.202 |
| ATTACAGC | -0.046 |
| AGTATAAA | 0.304 |
| GGATAATA | 0.0461 |
| GCTCGCGA | 0.109 |
| ACAATTAG | -0.0417 |
| AATAAATA | 0.315 |
| GATTATGC | 0.0614 |
| CGGAAATC | 0.12 |
| CACTATAA | -0.00697 |
| ACCCTTCT | -0.142 |
| AACAAATA | 0.25 |
| CATCTCAA | 0.108 |
| ACCTTATC | 0.0868 |
| ACTTGTCC | 0.0688 |
